Experimental findings from PubChem BioAssay (NCI) are described below.

About 83,000 compounds went through this panel and 20% of them were active in at least one assay; those are over-represented in the sample as a whole.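 Results are percent growth after 48 hours of single-concentration exposure. 100 means growth as in untreated cells, lower positive values show inhibition; negative values down to -100 show cell death.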 A number with no mark means an inactive call. Active and inactive are the calls of the source. How the source made its calls: active means growth percent below 10; inactive means the rest.

One assay relates to HOP-92 NSCLC. In words: NCI-60 one-dose screen, 48 h (100 = growth as untreated, 0 = no growth, -100 = all killed). As to conditions: 10 µM unless noted.
With `CCCCCCNC(=O)Oc1ccc(/C(=C(\C)c2ccc(OC)cc2)c2ccc(OCCN(C)C)cc2)cc1`, the growth was 50.4%.

Consider `Cc1cccc(NC(c2cc3cccc4ccc5cccc2c5c43)c2nnnn2C(C)(C)C)c1C` (configuration not stated), for which the growth was 90.2%.

For the compound `CCOC(=O)c1c(NCC(=O)Nc2cccc([N+](=O)[O-])c2)sc2c1CCCC2`, the growth was -24.7% (active).

As for `O=c1oc2ccc(-c3ccc(F)cc3F)cc2c(=O)n1-c1ccc(F)c(F)c1`, the growth was -21.4% (active).

With `Brc1cccc(/C=N/Nc2nc(N/N=C/c3cccc(Br)c3)nc(N3CCOCC3)n2)c1`, the growth is 63.8%.

Turning to `N#C/C(=C\c1ccc2ccccc2c1)C(=O)Nc1sc2c(c1C#N)CCC2`, the growth was 81.4%.

For a further assay, the system named is NCI-H522 lung. The description is as above. Conditions: 10 µM unless noted.
For the compound `COc1cc(C2=NN(C(C)=O)C(c3ccc(N4CCOCC4)cc3)C2)cc(OC)c1OC` (configuration not stated), the growth is 89.7%.

For `COc1ccc([C@H]2c3[nH]c4ccccc4c3C[C@@H]3C(=O)N(C4CCN(Cc5ccccc5)CC4)CC(=O)N23)c(OC)c1`, the growth is 87%.

Turning to `COc1ccc([C@H]2[C@H](O)C(=O)N2c2cc(OC)c(OC)c(OC)c2)cc1Cl`, the growth was -39.7% (active).

As for `COc1ccc(/C=C/C(=O)c2nnn(-c3ccc(C(=O)O)cc3)c2C)cc1OC`, the growth was 88.4%.

For the compound `O=[N+]([O-])c1ccc(-c2nnc(SCc3ccc(O)c4ncccc34)n2-c2ccccc2)cc1`, the growth was 9.93% (active).

With `O=C(NCCCNc1cc(-c2cn(-c3ccccc3)nc2-c2cccc(O)c2)ccn1)Nc1cccc(C(F)(F)F)c1`, the growth was 46.9%.

As to `CC(C)C(=O)Nc1ccc(-c2nc(-c3cccc(O)c3)c(-c3ccnc(Br)c3)[nH]2)cc1`, the growth was 48.4%.

For the compound `Cc1cc(F)cc(NS(=O)(=O)c2ccc(-c3cnc(C4CC4)o3)cc2)c1`, the growth was 8.89% (active).

For `CCOC(=O)c1c(NCC(=O)Nc2cccc(Cl)c2)sc2c1CCCC2`, the growth is 65.9%.

For `O=S(=O)(Nc1cc(Cl)cc(Cl)c1)c1ccc(-c2cnc(C3CC3)o2)cc1`, the growth is 33.9%.

`COc1cc2c3c(n(CCCNC4CCC4)c(=O)c2cc1OC)-c1cc2c(cc1C3=O)OCO2`: the growth is -44.9% (active).

On to `CCOC(=O)Nc1cccc(-n2cnc3cc(-c4ccc(O)cc4)ccc32)c1`, for which the growth is -12.7% (active).

In the case of `CC(=O)NC(C)(C)C(=O)N[C@@H](C)C(=O)NC(C)(C)C(=O)N[C@@H](C)C(=O)NC(C)(C)C(=O)N[C@@H](C)C(=O)N[C@@H](CCC(N)=O)C(=O)NC(C)(C)C(=O)N[C@H](C(=O)NC(C)(C)C(=O)NCC(=O)N[C@@H](CC(C)C)C(=O)NC(C)(C)C(=O)N1CCC[C@H]1C(=O)N[C@H](C(=O)NC(C)(C)C(=O)NC(C)(C)C(=O)N[C@@H](CCC(N)=O)C(=O)N[C@@H](CCC(N)=O)C(=O)N[C@H](CO)CC1CCCCC1)C(C)C)C(C)C`, the growth is 6.15% [5 µM] (active).

Consider `Cc1nn(-c2ccc(Cl)cc2)c(C)c1N=Nc1ccc2oc(=O)ccc2c1`, for which the growth was 81.7%.

Consider `CN(c1ccc(Br)cc1)S(=O)(=O)c1ccc(-c2cnc(C3CC3)o2)cc1`, for which the growth is 16.8%.

In the case of `CC(C)C[C@H]1C(=O)O[C@H](C(C)C)C(=O)N(C)[C@@H](C(C)C)C(=O)O[C@H](C(C)C)C(=O)N(C)[C@@H](C(C)C)C(=O)O[C@H](C(C)C)C(=O)N1C`, the growth was 1.72% (active).

In the case of `Nc1nc(-c2cccc([N+](=O)[O-])c2)c(N=Nc2ccccc2[N+](=O)[O-])s1`, the growth was 26.4%.

For `C/C(=N\NC(=O)CSc1nc2sc3c(c2c(=O)n1-c1ccccc1)CCC(C)C3)c1ccc(Cl)cc1` (configuration not stated), the growth is 22.2%.

With `C#C[C@]1(O)CC[C@H]2[C@@H]3CC=C4c5sc(Nc6nc(C)cc(OC)n6)nc5CC[C@]4(C)[C@H]3CC[C@@]21C`, the growth was 88.1%.

`CN1CCN(c2ccc(NC(=O)Nc3ccc4c(ccn4-c4cccc(C(N)=O)n4)c3)cc2C(F)(F)F)CC1`: the growth is 71.6%.

In the case of `COc1ccc(NS(=O)(=O)c2ccc(-c3cnc(C4CC4)o3)cc2)cc1Cl`, the growth was 33.2%.

Turning to `COc1ccc(-c2ccc3c4c(cccc24)C(=O)N(N2C(=O)c4cccc5cccc(c45)C2=O)C3=O)cc1`, the growth was 97.1%.

Turning to `N#Cc1c(NC(=O)c2ccc(F)c(Cl)c2)sc2c1CCC(=O)C2`, the growth is 3.24% (active).

As to `Nc1ccc(-c2nnc(SCc3ccc(O)c4ncccc34)o2)cc1`, the growth was -2.05% (active).

Consider `IP(CCCCCCCCCCSc1n(Cc2ccc3ccccc3c2)c(-c2ccccc2)c(-c2ccccc2)[n+]1Cc1ccc2ccccc2c1)(c1ccccc1)(c1ccccc1)c1ccccc1`, for which the growth is -61.8% (active).

As to `Cc1cc(Cl)cc(NS(=O)(=O)c2ccc(-c3cnc(C4CC4)o3)cc2)c1`, the growth is 17.9%.

With `COc1cc(/C=N/n2cnc3oc(-c4ccccc4)cc3c2=N)cc(CN2CCCCC2)c1O`, the growth was -42.2% (active).

For the compound `CCOC(=O)c1c(NC(=O)c2ccc(C(C)(C)C)cc2)sc2cc(OCCN3CCCCC3)ccc12`, the growth is 96.8%.

For the compound `NS(=O)(=O)Oc1ccc2nc(Nc3ccc(F)c(F)c3)ccc2c1`, the growth was 91.4%.

With `CC(=O)c1sc(Nc2cccc(Nc3nc(C)c(C)s3)c2)nc1C`, the growth is 46.2%.

In the case of `CCCCCCNC(=O)Oc1ccc(/C(=C(\C)c2ccc(OC)cc2)c2ccc(OCCN(C)C)cc2)cc1`, the growth is 98%.

As for `Cc1cccc(NC(c2cc3cccc4ccc5cccc2c5c43)c2nnnn2C(C)(C)C)c1C` (configuration not stated), the growth is 77.3%.

`CCOC(=O)c1c(NCC(=O)Nc2cccc([N+](=O)[O-])c2)sc2c1CCCC2`: the growth was -67% (active).

Regarding `O=c1oc2ccc(-c3ccc(F)cc3F)cc2c(=O)n1-c1ccc(F)c(F)c1`, the growth was -2.51% (active).

As for `Brc1cccc(/C=N/Nc2nc(N/N=C/c3cccc(Br)c3)nc(N3CCOCC3)n2)c1`, the growth is 33.6%.

For `N#C/C(=C\c1ccc2ccccc2c1)C(=O)Nc1sc2c(c1C#N)CCC2`, the growth was 96.7%.
